# The list is not random: actives were taken first. Their share in the collection is about 32%.
# CYP2C19 act: activators of human cytochrome P450 2C19 | recombinant CYP2C19, luciferin-H EGE luminescence; active compounds read high; 0 = fully inhibited enzyme, 1 = untreated enzyme | activation factor at 5 µM | 96,000 tested, under 10 active | AID 1025;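 active = activation factor of at least 2 at 5 µM in the primary screen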;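 note: 0 = wells with 2.5 mM tranylcypromine and 1 = vehicle-only wells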
# CYP2C9 inh: blocks human cytochrome P450 2C9; P11712; CYP2C9 Supersomes, luciferin-H conversion, luminescence; inhibition, % at 5 µM; 20% of 96,000 active;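 active = blocking of liver enzyme CYP2C9 beyond about 50% at 5 µM, limit read from the data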
# Target sequence (P11712 whole entry, looked up): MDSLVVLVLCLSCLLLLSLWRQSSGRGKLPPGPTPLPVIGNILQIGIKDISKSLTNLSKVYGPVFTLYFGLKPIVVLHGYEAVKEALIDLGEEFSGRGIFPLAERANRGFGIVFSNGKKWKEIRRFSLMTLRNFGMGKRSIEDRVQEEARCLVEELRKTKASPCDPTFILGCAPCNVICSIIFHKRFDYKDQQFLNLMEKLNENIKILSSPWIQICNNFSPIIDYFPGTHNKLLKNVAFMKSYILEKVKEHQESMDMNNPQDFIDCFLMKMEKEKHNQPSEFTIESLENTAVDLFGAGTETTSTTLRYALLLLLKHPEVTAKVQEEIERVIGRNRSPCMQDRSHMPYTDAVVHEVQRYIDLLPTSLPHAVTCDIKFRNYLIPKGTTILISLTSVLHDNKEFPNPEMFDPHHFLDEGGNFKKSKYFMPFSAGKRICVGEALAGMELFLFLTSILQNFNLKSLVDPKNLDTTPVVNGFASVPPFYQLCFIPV
# PostGolgi yeast: growth inhibition of a yeast mutant, post-Golgi transport screen | inhibition, % at 10 µM | post-Golgi transport phenotypic cell assay | 0.9% of 98,000 active;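 note: yeast cells grown in 1536-well plates; yeast grown about 18 h at 30C before absorbance read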
# PostGolgi ctrl: growth of the yeast control strain, post-Golgi counter-screen | 5% of 98,000 active | efflux-deficient yeast background strain, growth absorbance A615, 16 h | inhibition, % at 10 µM
# CYP2C19 inh: blocks human cytochrome P450 2C19; P33261; CYP2C19 Supersomes, luciferin-H EGE luminescence, 30 min; inhibition, % at 5 µM; 21% of 96,000 active; AID 778;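 active = CYP2C19 inhibition above a set limit at 5 µM in the primary screen, cut at about 50% in these data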;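 note: plate controls were negative control wells for no effect and 2.5 mM tranylcypromine positive control for full effect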
# CYP2C9 activ: CYP2C9 (human) activation; P11712; recombinant CYP2C9, luciferin-H conversion, luminescence; active compounds read high; factor 1 = untreated enzyme, 0 = blocked; activation factor at 5 µM; 1.4% of 96,000 active; AID 1024;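 active = activation factor of 2 or more for CYP2C9 at a 5 µM dose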;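 note: 0 = sulfaphenazole-blocked wells and 1 = vehicle-only wells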
# Numbers without * were called inactive; . = no result shown. Cut-off read from the data, not from the text of the source, unless noted: active = inhibition above about 30%; inactive = the rest.
SMILES,CYP2C19 act,CYP2C9 inh,PostGolgi yeast,PostGolgi ctrl,CYP2C19 inh,CYP2C9 activ
C=CCn1c(SCc2c(F)cccc2Cl)nnc1-c1ccco1,0,-23,-4,7,96*,1.2
CCOC(=O)C1=C(C)NC(=O)NC1c1cc(C)sc1C (stereo not given),0.9,0,-3,2,7,1
Cc1ccc(S(=O)(=O)Cc2ccc(C(=O)O)o2)cc1,1,37,-2,3,-3,0.6
O=C(O)CCSc1nnc(-c2cccnc2)n1-c1ccccc1,1,-4,-14,7,-1,1
O=C(NC1CC2CCC(C1)N2Cc1nnnn1Cc1ccco1)NC12CC3CC(CC(C3)C1)C2 (stereo not given),0.3,54*,-4,10,71*,0.5
Cc1cc(NC(=O)C2CC(c3ccc(F)cc3)=NO2)no1 (stereo not given),0.6,23,-4,-2,43,0.8
NS(=O)(=O)c1ccc(NCc2ccccc2OCc2ccccc2F)cc1,0.6,75*,1,14,40,0.2
CCCCn1c2c(c(=O)n(C)c1=O)C(CC(=O)OCC(=O)Nc1cccc(C(F)(F)F)c1)C(=O)N2 (stereo not given),0.6,86*,-1,1,37,0.1
COc1ccccc1CCNC(=O)CCn1c(=O)oc2ccccc21,0.2,44,5,16,83*,0.6
O=C(CN1CCCCCC1)Nc1ccc(F)c(F)c1F,0.3,8,0,20,72*,0.9
O=C(C1CCN(S(=O)(=O)N2CCCC2)CC1)N1CCCCC1,1,-30,16,14,-5,1.3
O=C(CC1CC2CCC1C2)OCC(=O)c1c[nH]c2ccccc12 (stereo not given),0.3,-18,1,26,70*,1.2
Cc1cccc2c1nc(-c1ccccc1)n1nnnc21,1,-6,11,19,4,1.1
COc1ccccc1C(=O)N1CCCC(c2nc(-c3cc(OC)c(OC)c(OC)c3)no2)C1 (stereo not given),0.4,45,-8,7,59*,0.6
CN(C)C(=O)N1CCC(C(=O)NCc2ccccc2Cl)CC1,0.9,-38,3,7,6,1.4
C=C(C)Cc1c(C)nc(-c2ccccc2)[nH]c1=O,.,.,3,4,.,.
CC(=O)c1c(C)[nH]c(C(=O)OCn2nnc3ccccc3c2=O)c1C,0.9,-9,25,23,11,1.1
CCC(C)C(=O)Nc1ccc(OC)cc1OC (stereo not given),0.8,-2,0,10,20,1
Nc1nonc1C(=O)OCC(=O)N1CCOCC1,1,2,1,22,-3,1
CCOC(=O)c1c(NC(=O)CC)sc(C(=O)N2CCCCC2)c1C,0.3,57*,3,5,75*,0.4
CCOc1cccc(/C(O)=C2/C(=O)C(=O)N(Cc3cccnc3)C2c2ccco2)c1 (stereo not given),0.9,65*,2,-5,6,0.3
CC(NC(=O)c1ccccc1NC(=O)CSc1nnnn1C)c1ccccc1 (stereo not given),0.9,62*,20,33*,12,0.4
COc1ccccc1NC(=O)c1c(NC(=O)c2ccco2)sc2c1CCC2,0.8,64*,5,21,18,0.4
CCOc1ccc2nc(NS(=O)(=O)c3ccc(NC(C)=O)cc3)sc2c1,1,15,0,-7,5,0.8
O=C(COc1ccccc1)Nc1ccc(-c2nnc(-c3ccco3)o2)cc1,0.9,18,0,10,15,0.8
SMILES,CYP2C19 act,CYP2C9 inh,PostGolgi yeast,PostGolgi ctrl,CYP2C19 inh,CYP2C9 activ
Cc1cccc(C(=O)NC2CC3CCCC(C2)N3S(=O)(=O)c2ccccc2)c1 (stereo not given),0,91*,1,9,97*,0.1
COc1ccc(N2C(=O)C(Cl)=C(N3CCCC3)C2=O)cc1,0.7,6,-3,2,34,0.9
CCc1c(C)nc(N)n2c(SCC(=O)N3CCN(c4ccccc4F)CC3)nnc12,1,4,.,.,-4,1
CCn1c2ccccc2c2nnc(SCc3cc(=O)n4ccsc4n3)nc21,0.1,65*,.,.,87*,0.3
O=C(c1ccc2nc(N3CCCCC3)sc2c1)N1CCN(Cc2ccc3c(c2)OCO3)CC1,0.1,83*,-8,4,89*,0.2
CCC(C)n1c(SCC(=O)NC(=O)Nc2ccc3c(c2)OCCO3)nc2ccccc2c1=O (stereo not given),0.9,90*,1,12,12,0.1
CCOC(=O)c1c(C(=O)OCC)c(C)n(N2C(=O)CSC2=S)c1C,0.6,53*,-10,-6,44,0.5
CCn1c(CSc2nc3ccccc3s2)nnc1SCC(=O)c1ccc(Cl)cc1,1,-3,-9,43*,0,1
CCOC(=O)CSc1nnc(CNc2ccc(Cl)cc2)n1-c1ccccc1,0.5,38,60*,50*,49,0.6
COc1ccc(N/C=C/C(=O)c2sc(-c3ccccc3)nc2C)cc1,0.8,11,-9,7,24,0.9
COC(=O)c1ccc(C)c(NC(=O)CN2C(=O)c3ccccc3S2(=O)=O)c1,0.7,83*,-5,0,30,0.2
CCN(CC)C(=O)CSC1=C(C#N)C(c2cccs2)C=C(C)N1 (stereo not given),0.4,14,-8,19,60*,0.9
COc1ccc(-c2nsc3c(SCC(=O)Nc4cc(C)ccc4C)ncnc23)cc1,1.1,9,-1,0,-10,0.9
COCCNC(=O)CN(C(=O)CCC(=O)Nc1ccccn1)c1ccc(F)c(Cl)c1,0.7,18,4,6,30,0.8
COc1ccc(-c2nc3c(c(=O)[nH]c(=O)n3Cc3ccccc3)n2C)cc1,1.1,1,5,2,-9,1
COc1cccc(NC(=O)CSc2nnc(-c3cc(C)n(-c4ccccc4)c3C)o2)c1,0.5,78*,-13,14,50,0.2
CCN(CC)CC(O)Cn1c2ccccc2c2ccccc21 (stereo not given),0.9,1,1,0,9,1
O=C(Nc1ccccc1)N(CCN1CCOCC1)Cc1cccc(Cl)c1,0.2,84*,-3,12,79*,0.2
Cc1ccc(CSC2=Nc3sccc3C3=NC(=O)CN23)cc1,0.3,26,0,6,66*,0.7
CCOc1ccc(C2CC(c3cccc(OC)c3)Nc3ncnn32)cc1 (stereo not given),0.2,95*,0,21,79*,0
COc1ccc(OCc2nnc3n2N=C(c2ccc(Br)cc2)CS3)cc1,1.1,37,-2,15,-10,0.6
CCCC(=O)NNc1cc(=O)c2c(=O)n(C)c(=O)n(C)c2[nH]1,1.1,-9,-7,1,-12,1.1
O=C(Nc1ccc(Cl)cc1C(=O)NCCN1CCOCC1)c1ccc(Cl)cc1Cl,0.9,30,-3,9,10,0.7
CCOC(=O)c1nnn(-c2nonc2-c2ccccc2)c1C,1,21,-9,15,-3,0.8

# Compound activity from PubChem.
